Hit rate of the full screen: of about 75,000 compounds, about 15 (0.02%) were called active. Inconclusive results (about 3%) are left out. The entries come from a sample that favours actives as a whole. Values without a mark were called inactive. The call rests on the fitted dose curve; in most records, active means well fitted inhibition curve with a large enough effect in the main read-out, with a control signal flat (not every such curve was filed as active); inconclusive means small, poorly fitted or top-dose-only effect, or a change in a side signal; inactive means flat fitted curve, though single readings scatter. Square brackets hold non-standard residues; d marks the D form. Side chains are listed from the residue outwards. Peptide text beside a SMILES is read from it. * marks the point of attachment. X1 = CCC(C)C(N)C1=NC(C(=O)*)CS1; Orn = NCCC[CH](N)C(=O)O
biological target: Caspase-7 (Homo sapiens) (UniProt P55210); test: qHTS Assay for Allosteric/Competitive Inhibitors of Caspase-7; settings: recombinant caspase-7, Ac-DEVD-AFC fluorescence rate; series mostly up to 57.5 µM; activity change, negative = inhibition: at the top concentration; on activity change, negative = inhibition: % of control where 0% means no effect
Description: NIH Molecular Libraries Screening Centers Network [MLSCN]
NIH Chemical Genomics Center [NCGC]
PI Name: Dr. James Wells,
Dr. Enrique Perez-Paya, Dr.Janice Williams, Dr. Dennis Wolan, a person
The caspases (Cysteine Aspartyl Protease) comprise a related family of 14 dimeric proteases that are critical mediators of apoptosis (programmed cell death) and inflammation. The caspases represent an important class of drug targets for stroke, ischemia, cancer and inflammatory diseases. […] One goal of this project was to identify compounds that act as allosteric inhibitors via stabilizing the procaspase form of the enzyme. Previous work in Well's laboratory has shown that such allosteric inhibitors can be identified and these act by binding at the dimer interface of enzyme (Hardy, Lam et al., 2004).
The biochemical assay was configured using purified caspase 7 at a high enzyme concentration to promote formation of the homodimers and thus facilitate the identification of allosteric inhibitors. The overall goal was to identify reversible inhibitors with better drug-like properties than the currently available set of aspartyl-containing peptidomimetics that covalently bind the active site. Caspase 7 was assayed using the profluorescent substrate Ac-DEVD-AFC. After initiation of the assay with substrate the plates were rapidly read using an automated robotic system (Kalypsys, Inc.) to maintain consistent timing. A kinetic mode of detection was used where the initial rate was collected (estimated final product formation was ~10%). Compounds were screened as a concentration-titration series that ranged from 57 uM to 0.7 nM. Below is the protocol used for caspase 7.
NCGC Assay Protocol Summary:
Caspase 7 was prepared in buffer (50 mM HEPES pH 7.5, 50 mM KCl, 200 mM NaCl, 10 mM DTT, 0.1% CHAPS) at a concentration of 66.6 nM and 3 uL was dispensed to all wells using black solid Kalypsys 1536-well plates. 20 nL of DMSO containing compounds was added using a pin-tool (Kalypsys Inc.) to columns 5-48. Then 20 nL of DMSO solution from a control plate was added to columns 1-4. Controls were: Column 1, 16 point titration with each concentration in duplicate (1:1 dilutions in DMSO; final starting concentration was 57 uM) of the caspase 7 inhibitor Ac-DEVD-CHO (Alexis Biochemicals); Column 2, a 16 point titration with each concentration in duplicate of the free AFC fluorophore prepared in DMSO (Alexis Biochemicals), final starting was 40 uM; Column 3 neutral (DMSO only) control; Column 4: DMSO alone, to serve as a negative control (no substrate was added). Then 1 uL of 20 uM the substrate Ac-DEVD-AFC (Alexis Biochemicals) prepared in the same buffer was dispensed to all wells except columns 2 and 4 and the plates were immediately transferred (< 1 min) to the Viewlux. The plates were then exposed using 405 nm excitation/520 nm emission filters for 4 sec and read at 20 sec intervals for 3 min. Final enzyme concentration was 50 nM and the final substrate concentration was 5 uM.
Concentration-response curves were fitted to the data calculated from slope of the linear regression of fluorescent intensity versus time (the rate). The concentration-effect curves were then classified based on curve quality (r2), response magnitude and degree of measured activity. […] Inconclusive compounds had appreciable concentration-dependent effects on both the measured rate and the interpolated basal fluorescence intensity at the start of the reaction but where the basal fluorescent intensity was marginal (e.g. < 10-fold). Inconclusive compounds also encompass highly fluorescent compounds (>100-fold increases in fluorescent intensities values relative to controls) where artificial concentration-dependent decreases in the rate occurred at high compound concentrations due to fluorescent interferences.
Keywords: Caspase 7, proteases, profluorescent, MLSMR, MLSCN, NIH Roadmap, qHTS, NCGC
Potency means the concentration at half of the fitted maximal effect.

Caspase-7 (Homo sapiens), sequence (P55210 24-198 limits assumed): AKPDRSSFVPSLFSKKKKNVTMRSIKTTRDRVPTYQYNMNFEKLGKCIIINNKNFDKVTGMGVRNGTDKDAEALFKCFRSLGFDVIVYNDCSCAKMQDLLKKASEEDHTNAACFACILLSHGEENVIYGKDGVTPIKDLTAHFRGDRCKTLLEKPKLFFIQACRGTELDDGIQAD
Caspase-7 (Homo sapiens), sequence (P55210 207-303 limits assumed): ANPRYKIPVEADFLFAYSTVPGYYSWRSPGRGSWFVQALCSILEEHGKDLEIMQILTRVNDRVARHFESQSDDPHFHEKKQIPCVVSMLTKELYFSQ

In order of rising “activity change, negative = inhibition” value:
1. Cc1cccc2c3c(ccc12)C1=C(C(=O)C3=O)C(C)CO1 (stereo not given)  -21.5%
2. CC(=O)N(CN1C(=O)C2CC=CCC2C1=O)c1cccc(Cl)c1 (stereo not given)  -16.2%
3. COc1ccc(-c2nc3cnc(OC)nc3n(Cc3ccc(F)cc3)c2=O)cc1  -10.3%
4. COc1ccc(N2C(=O)CN=C2Nc2cccc(C)c2C)cc1OC  -9.88%
5. CC[C@@H]1Cc2cc(O)ccc2C2=C1c1ccc(O)cc1C[C@H]2CC  -8.12%
6. C=C1C(=O)C23C(O)C1CCC2[C@]12COC3(O)C(O)C1C(C)(C)CC[C@H]2O (stereo not given in full)  -5.51%
7. Cc1c(NC(=O)Nc2ccccc2Cl)sc(=S)n1C  -4.46%
8. CCOC(=O)N1CCN(C(=O)CNC(=O)Cc2ccc(Cl)cc2)CC1  -4.36%
9. Cc1ccc(CNC(=O)C2CCCN(S(C)(=O)=O)C2)cc1 (stereo not given)  -4.02%
10. CCOC(=O)C1CCN(C(=O)COc2cc(C)c(Br)c(C)c2)CC1  -3.71%
11. Clc1ccc(C2[C@H]3CN(CC4CCCCC4)[C@H](c4ccccc4)C34CC2(c2cccnc2)C4)cn1 (stereo not given in full)  -2.48%
12. CCN1CCN(C(=O)c2ccccc2N(C)S(=O)(=O)c2ccc(C)cc2)CC1  -1.87%
13. COC(=O)c1ccc(C23CC4(C2)[C@H](CN(Cc2cccnc2)[C@@H]4c2ccccc2)C3c2ccc(Cl)nc2)cc1 (stereo not given in full)  -1.86%
14. Cc1ccc2nc(S(=O)(=O)O)[nH]c2c1  -1.75%
15. COC(=O)[C@@H]1C[C@@]2(O)[C@@H](O)[C@@H](O)[C@@H](O)C[C@H]2N1Cc1ccc(C)s1  -1.65%
16. CCOC(=O)C1CCCN(C(=O)c2ccc(CS(=O)(=O)c3ccc(Br)cc3)o2)C1 (stereo not given)  -1.53%
17. C=CCC(NCCCO)c1cccc(OC)c1OC (stereo not given)  -1.48%
18. CN1CCCC1CCO[C@@](C)(c1ccccc1)c1ccc(Cl)cc1 (stereo not given in full)  -1.39%
19. CCC(C)C(N)C1=NC(C(=O)NC(CC(C)C)C(=O)NC(CCC(=O)O)C(=O)NC(C(=O)NCCCCC2NC(=O)C(CC(N)=O)NC(=O)C(CC(=O)O)NC(=O)C(Cc3cnc[nH]3)NC(=O)C(Cc3ccccc3)NC(=O)C(C(C)CC)NC(=O)C(CCCN)NC2=O)C(C)CC)CS1 (stereo not drawn) (cyclo(DNK([Ile-Glu-Leu-X1])[Orn]IFH); configuration not given here)  -1.11%
20. Cc1nc2cc(-c3ccc(F)cc3)nn2c(N2CCOCC2)c1C  -1.05%
21. CC1(C)OC2CO[C@]3(COS(N)(=O)=O)OC(C)(C)OC3C2O1 (stereo not given in full)  -0.982%
22. COc1ccc(S(=O)(=O)N(C)CC(=O)Nc2ccc3c(c2)OCCO3)cc1OC  -0.767%
23. COc1ccc(OC)c2[nH]c(=O)c(CCNC(=O)C(C)(C)C)cc12  -0.648%
24. COC(=O)[C@@H]1C[C@@]2(O)[C@H](O)[C@H](O)[C@H](O)C[C@H]2N1Cc1ccc(C)s1  -0.351%
25. O=C(CSc1nc2ccccc2o1)N1CCN(c2ccccc2)CC1  -0.235%
26. CN(C)CCCCNC(=O)c1ccc(Cc2nc3ccccc3[nH]2)cc1  -0.141%
27. COc1ccc(S(=O)(=O)N2CCCC2)c(C)c1C  -0.0387%
28. CCC(CCC(C)C1CCC2C3CC=C4CC(O)CC[C@@]4(C)C3CC[C@@]12C)C(C)C (stereo not given in full)  0.256%
29. O=C(Nc1nsc(-c2ccccc2)n1)c1ccncc1  0.285%
30. C=C1C([C@@]2(C)C(OC(C)=O)CC(=O)O[C@@](C)(COC(C)=O)C2CC(=O)OC)C(OC=O)C(OC(=O)C(O)C(C)CC)[C@]2(C)C(c3ccoc3)CC(=O)C12O (stereo not given in full)  0.439%
31. CCCCOC(=O)CNc1nnc(SCC(=O)OCC)[nH]c1=O  0.456%
32. COc1ccc(S(=O)(=O)Nc2c(C)n(C)n(-c3ccccc3)c2=O)cc1  0.471%
33. COc1ccc(C2CC(=O)c3c(O)cc(OC4OC(COC5OC(C)C(O)C(O)C5O)C(O)C(O)C4O)cc3O2)cc1O (stereo not given)  0.477%
34. COc1cccc(OC)c1C(=O)Nc1nnc(C(C)C)s1  0.483%
35. Cc1cc(C)c(C)c(S(=O)(=O)Nc2ccc(O)cc2)c1C  0.495%
36. O=C(CSc1nc2ncccc2[nH]1)Nc1ccc2c(c1)OCCO2  0.658%
37. O=C(O)C(O)[C@@](O)(Cc1ccc(O)cc1)C(=O)O (stereo not given in full)  0.744%
38. COc1ccc(CCC(=O)c2c(O)cc(OC3OC(CO)C(O)C(O)C3O[C@@H]3OC(C)C(O)C(O)C3O)cc2O)cc1O (stereo not given in full)  0.803%
39. Cc1nn2c3cc(N4CCOCC4)ccc3nc2c2ccccc12  0.94%
40. Cc1cnc(C(=O)OCC(=O)Nc2ccc(Cl)cc2Cl)cn1  0.963%
41. COc1cccc(N2CCN(C(=O)C3CCCN(S(=O)(=O)c4cnc[nH]4)C3)CC2)c1 (stereo not given)  1.11%
42. Nc1nc2nc(Cl)[nH]c2c(=O)[nH]1  1.16%
43. O=C(Oc1cc(OC(=O)c2ccccc2)c2c(c1)OC(c1ccc(OC(=O)c3ccccc3)c(OC(=O)c3ccccc3)c1)[C@@H](OC(=O)c1ccccc1)C2)c1ccccc1 (stereo not given in full)  1.49%
44. C/C=C(/C)C(=O)OC1Cc2c(ccc3ccc(=O)oc23)OC1(C)C (stereo not given)  1.54%
45. CC(C)N(CCNC(=O)c1ccc(-n2c(=O)c(=O)[nH]c3ccccc32)cc1)C(C)C  1.72%
46. CC1CC[C@@]23CCC4(C)[C@@]5(C)CCC6C(C)(C)C(O)CC[C@@]6(C)C5C=C[C@@]4(OC2=O)C3C1C (stereo not given in full)  2.11%
47. COC1C[C@@H](O[C@@H]2C(C)C(=O)OC(C)C(C)C(O)C(C)C(=O)[C@@]3(CO3)CC(C)C(OC3OC(C)CC(N(C)C)C3O)C2C)OC(C)[C@@H]1O (stereo not given in full)  2.56%

`Nc1ncnc2c1ncn2C1CC(O)C(CO)O1` (stereo not given) was tested, and the activity change, negative = inhibition was “inactive”.

For `O=C(O)c1c(Br)c(Br)c(Br)c(Br)c1C1c2ccc(O)cc2Oc2cc(O)ccc21`, the Potency was 3.98 µM (active).

`CC(C)=CCC/C(C)=C/CO/N=C1/C[C@@H](O)[C@@H](O)[C@@H]2[C@@H]3C(=O)N(C(C)(C)C)C(=O)[C@H]3CC[C@H]12` showed an activity change, negative = inhibition of 0.517% [at 11.5 µM].
